Source: PubChem
USP28 inh: inhibitors of human USP28 deubiquitinase; Ubiquitin carboxyl-terminal hydrolase 28 (Homo sapiens), Q96RU2; purified USP28, Ub-rhodamine cleavage fluorescence, 30 min; inhibition, % at 25 µM; 47,000 compounds, 3% hits
USP10 block: inhibitors of human USP10 deubiquitinase; Ubiquitin carboxyl-terminal hydrolase 10 (Homo sapiens), Q14694; purified USP10, Ub-rhodamine fluorescence, 60 min; inhibition, % at 20 µM; 47,000 compounds, 1.1% hits
UCHL1 inh: inhibitors of human UCHL1 deubiquitinase; 47,000 compounds, 0.2% hits; AID 1645859, 2021; inhibition, % at 20 µM; purified UCHL1, Ub-rhodamine cleavage fluorescence; Ubiquitin carboxyl-terminal hydrolase isozyme L1 (Homo sapiens), P09936
USP7 block: inhibitors of human USP7 deubiquitinase. Ubiquitin carboxyl-terminal hydrolase 7 (Homo sapiens), Q93009. AID 1645854, 2021. inhibition, % at 20 µM. 47,000 compounds, 0.3% hits. purified USP7, Ub-rhodamine cleavage fluorescence
OTUD3 block: inhibitors of human OTUD3 deubiquitinase; purified OTUD3, Ub-rhodamine fluorescence, 2 h; inhibition, % at 25 µM; 47,000 compounds, 0.7% hits; AID 1645858, 2021
* = called active by the depositor; · = not tested or not shown. Rows were chosen to be rich in hits. Some 4.2% of all compounds tested hit in one or more screens of this group. Rule as the data show it: active = inhibition above about 30%; inactive = the rest.

SMILES	USP28 inh	USP10 block	UCHL1 inh	USP7 block	OTUD3 block
Cc1ccc(S(=O)(=O)NCc2ccc(C(=O)NCCc3ccc(S(N)(=O)=O)cc3)cc2)cc1	69*	49*	3	21	77*
CC(C)C(Nc1ccc(C(F)(F)F)cc1Cl)C(=O)Nc1nc2ccccc2[nH]1 (stereo not given)	24	14	9	11	12
CNC(=O)c1sc2ccccc2c1C1CN(Cc2cccc3cccnc23)CCO1 (stereo not given)	-23	-5	-2	-6	-16
COc1cccc(CNC(=O)[C@H](C)NC(=O)N2CCn3c2nc2ccccc23)c1	-7	-4	-2	-3	-10
Cc1cccc(C)c1NC(=O)COC(=O)CCc1ccc(S(=O)(=O)N2CCCCC2)cc1	0	1	1	0	3
Cc1cc(OCC(=O)NCC(=O)N2CC[C@@]3(O)CCCC[C@H]3C2)c2c(C)c(C)c(=O)oc2c1	-4	-2	-2	-35	-2
O=C(NC(c1ccccc1)c1nnc(N2CCOCC2)o1)c1ccccc1Cl (stereo not given)	9	0	1	0	21
O=C(Nc1ccc(F)cc1)Nc1ccccc1OCc1cc(=O)n2ccccc2n1	31*	25	-1	5	33*
CN(CCCNC(=O)c1cccc2c1SCCC2=O)c1ccccc1	8	-8	1	-9	-3
Cc1cc(C)c(NC(=O)CSc2nc3nccnc3c(=O)n2Cc2ccccc2Cl)c(C)c1	37*	9	3	2	31*
O=C(O)c1ccccc1C(=O)Nc1ccc(SC(C(=O)Nc2ccccc2Cl)c2ccccc2)cc1 (stereo not given)	24	49*	4	-2	9
O=C(Nc1cc(-c2ccccn2)no1)c1cccc(F)c1	7	1	-4	-8	-1
COc1cc(C)c2c(=O)c3c(oc2c1)C(=O)c1c(O)c(OC)cc(O)c1C3=O	35*	-7	11	-63	33*
Cc1cc2nc(/C=C/c3ccccc3)n(Cc3cccc(F)c3)c2cc1C	51*	6	6	-3	2
Cc1noc(C)c1CSc1ncccc1C(=O)Nc1ccnn1Cc1ccccn1	-27	-6	-11	-10	-20
Cc1nn(-c2nc3ccccc3[nH]2)c2c1C(c1ccccc1Cl)CC(=O)N2 (stereo not given)	0	10	-5	6	0
COc1cccc(NC(=O)C2Cn3ccnc3C3(CCN(C(C)=O)CC3)O2)c1 (stereo not given)	-15	0	-4	-2	32*
N#Cc1c(N)nc2c(c1N)C(c1ccccc1)CO2 (stereo not given)	18	3	-1	2	4
Cc1c(C(=O)Nc2ccc(Oc3ccccc3)cc2)nnn1-c1cccc(Cl)c1	50*	9	4	5	17
CCc1ccc(NC(=O)c2nnn(-c3cccc(C)c3)c2C)cc1	41*	5	1	5	0
CCOc1ccc2c(c1)c(=O)c(C(=O)c1ccc(F)cc1)cn2CC(=O)Nc1ccc(F)cc1	·	20	30*	47*	5
COc1cc(NC(=O)Cn2nc(-c3ccc(F)cc3)ccc2=O)ccc1-n1cnnn1	15	51*	11	17	19
COc1ccc(NC(=O)[C@H](C)NC(=O)c2cc3c(OC)cccc3[nH]2)cc1Cl	74*	51*	10	39*	88*
CCOC(=O)N1CCN(S(=O)(=O)c2ccc(C(=O)Nc3ccccc3-c3nc4ccccc4[nH]3)cc2)CC1	12	2	2	6	14
Cc1cc(OCC(=O)Nc2ccc3c(c2)NC(=O)CO3)ccc1Cl	13	45*	3	23	7
SMILES	USP28 inh	USP10 block	UCHL1 inh	USP7 block	OTUD3 block
O=C(NCc1ccncc1)C1CCN(c2cncnc2N2CCCCC2)CC1	52*	-1	-9	-4	-14
CCc1oc2cc(O)ccc2c(=O)c1-c1ccc2c(c1)OCCO2	36*	3	-3	-17	2
CCOC(=O)C1CCN(C(=O)c2ccccc2NS(=O)(=O)c2ccc(F)c(F)c2)CC1	0	4	0	7	-4
O=C(COC(=O)c1cccc([N+](=O)[O-])c1)Nc1cccc(Oc2ccccc2)c1	20	12	-1	3	7
Cc1ccc2cc3c(nc2c1)OC(=O)N(Cc1ccco1)C3	2	3	-2	4	-16
O=C(NC1CCCCC1)C(c1ccc(F)cc1)N(C(=O)CN1C(=O)c2ccccc2S1(=O)=O)c1ccccc1 (stereo not given)	11	16	3	14	8
